Results filed as inconclusive are left out. Entries that show only a call come without a potency. Active and inactive are the calls of the source. Calls come from the whole dose curve; as a rule, active = well fitted cell-killing curve with a large enough effect; inconclusive = small, poorly fitted or top-dose-only effect; inactive = flat fitted curve, though single readings scatter.
Experiment: qHTS of pediatric cancer cell lines to identify multiple opportunities for drug repurposing: Primary screen for TC32 cells (AID 1347089); note: nearly all actives have a fitted effect of over 60% in size
Conditions: TC32 Ewing sarcoma viability, CellTiter-Glo luminescence, 48 h; series mostly up to 45.8 µM
Method in brief: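 Measured quantity: luminescence from CellTiter-Glo, reflecting metabolically active TC32 cells following 48 h of compound. Curves came straight from multi-point titrations, with 8 or 11 points in primary and 11 in confirmatory screening.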
Potency is the fitted concentration of half-maximal effect.

SMILES	Potency
COc1ccc(-n2c(C)c([N+](=O)[O-])c3ccc(O)cc32)cc1	inactive
CC=CC[C@@H](C)C(=O)[C@H]1C(=O)N[C@@H](C(C)C)C(=O)N(C)CC(=O)N(C)[C@@H](CC(C)C)C(=O)N[C@@H](C(C)C)C(=O)N(C)[C@@H](CC(C)C)C(=O)N[C@@H](C)C(=O)N[C@H](C)C(=O)N(C)[C@@H](CC(C)C)C(=O)N(C)[C@@H](CC(C)C)C(=O)N(C)[C@@H](C(C)C)C(=O)N1C	inactive
C[C@]12CC[C@@H]3c4ccc(O)cc4C[C@@H](CCCCCCCCCS(=O)CCCC(F)(F)C(F)(F)F)[C@H]3[C@H]1CC[C@H]2O (stereo partly specified)	inactive
N#C[C@H]1C[C@H]2C[C@@H]2N1C(=O)[C@@H](N)C12CC3CC(CC(O)(C3)C1)C2	inactive
CC(C)(C)COc1ccc(-n2cc(C(=O)O)cn2)cc1C#N	inactive
Cc1ccc(/C=N/NC(=O)c2ccccc2Oc2ccccc2)o1	inactive
COc1ccc2c3c1OC1C[C@@H](O)C=C[C@@]31CCN(C)C2 (stereo partly specified)	inactive
C=C1C(=O)[C@@]23C(CC[C@@H]1[C@H]2O)[C@@]12CO[C@]3(O)[C@@H](O)[C@@H]1C(C)(C)CC[C@@H]2O (stereo partly specified)	16.5 µM (active)
CC(C)(C)C(=O)Oc1ccc2c(c1)nc(NC(=O)c1cccc([N+](=O)[O-])c1)n2CCCO	inactive
NC[C@@H]1O[C@@H](O[C@H]2[C@@H](O)[C@H](O[C@@H]3[C@@H](O)[C@@H](N)C[C@H](N)[C@H]3O[C@H]3O[C@H](CN)[C@@H](O)[C@@H](O)[C@H]3N)O[C@H]2CO)[C@H](N)[C@@H](O)[C@@H]1O	inactive
CCC(=O)O[C@]1(C(=O)CO)CC[C@H]2[C@@H]3CCC4=CC(=O)CC[C@]4(C)[C@@H]3CC[C@@]21C	inactive
Cc1ccc(C(C)(O)c2nc3ccccc3s2)c(C)c1 (stereo unspecified)	inactive
N#Cc1ccc(NC(=O)Nc2ccccc2Br)c2n[nH]nc12	inactive
CO[C@H]1C=CO[C@@]2(C)Oc3c(C)c(O)c4c(O)c(c5c(c4c3C2=O)NC2(CCN(CC(C)C)CC2)N=5)=NC(=O)C(C)=CC=C[C@H](C)[C@H](O)[C@@H](C)[C@@H](O)[C@@H](C)[C@H](OC(C)=O)[C@H]1C	inactive
CNC1CCC(N(Cc2cccc(-c3ccncc3)c2)C(=O)c2sc3c(F)ccc(F)c3c2Cl)CC1 (stereo unspecified)	inactive
O=C1NC(=O)C(=Cc2cccc(C(F)(F)F)c2)S1	inactive

SMILES	Potency
COc1ccc2c(Oc3ccc(NC(=O)c4c(C)n(CC(C)(C)O)n(-c5ccccc5)c4=O)cc3F)ccnc2c1	inactive
N#CC(=C(N)Sc1ccccc1N)C(C#N)=C(N)Sc1ccccc1N	inactive
C[C@]12CC[C@@H]3c4ccc(O)cc4CC[C@H]3[C@H]1C[C@@H](O)[C@H]2O	inactive
O=C(NC1CCOCC1)c1ccc(-c2cc(-c3cn[nH]c3-c3ccccn3)ccn2)cc1	inactive
CC(C)n1cnc2c(NCCCCCCNC(=O)OC(C)(C)C)nc(NCCO)nc21	inactive
C=C1C(=O)OC(CCCCCCCC)C1C(=O)O (stereo unspecified)	inactive
CC(=O)Oc1cc2c(s1)CCN(C(C(=O)C1CC1)c1ccccc1F)C2 (stereo unspecified)	inactive
O=C(N[C@@H](c1ccccc1)[C@@H]1CCCCN1)c1cccc(C(F)(F)F)c1Cl	inactive
CC1(C)CCC[C@@]2(C)[C@@H]1CC[C@@]1(C)OC(=O)C[C@H]21	inactive
CC(C)=CC[C@@H](O)C1=CC(=O)c2c(O)ccc(O)c2C1=O	inactive
O=C(O)c1ccc(-c2cc3cccnc3c(-c3ccc4nonc4c3)n2)cc1	inactive
C[C@H]1[C@H](NC(=O)C(=NOC(C)(C)C(=O)O)c2csc(N)n2)C(=O)N1S(=O)(=O)O	inactive
CC(=NNC(=S)N1CCC1)c1ccccn1	0.0415 µM (active)
CC=CCC=CCCC(=O)[C@H]1O[C@@H]1C(N)=O	inactive
O=C(NOCC(O)CO)c1cc(Br)c(F)c(F)c1Nc1ccc(I)cc1F (stereo unspecified)	inactive
